YB-1 expr inh – YB-1 expression inhibition; AID 434959; hit rate 0.37% among 30,000; U2OS, qRT-PCR YB-1 vs CDIP delta delta Cp, 16 h; active compounds read high; zero = DMSO, each unit about twofold; delta delta Cp (YB-1 minus CDIP) (concentration not given with the values);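 active = delta delta Cp rounded down to an integer at or above 3, about 3 SD of DMSO wells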;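 also: higher means less YB-1 transcript or more CDIP transcript relative to DMSO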
PD-1 reverse act – reversal of PD-1 mediated T-cell inhibition | primary human CD4 T cells, PD-L1 beads, CellTiter-Glo 96 h | activation, % (no concentration beside the values) | 29,000 tested, under 10 active | AID 2316; call rule not given here;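 also: 0% = median vehicle wells and 100% = positive control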
ROS inducer – raises reactive oxygen species in U2OS cancer cells; U2OS ROS induction, H2DCF-DA fluorescence; ROS induction (% of piperlongumine), % at 10 µM; hit rate 2% among 46,000; in the data active = ROS induction above about 79%, passing the limit was not always enough;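 also: 0% = DMSO vehicle median and 100% = reference compound median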
* marks the source's active call; other numbers are inactive results. A selection: hits, their analogues and other compounds. The true share with any hit is near 2.1%.

Cc1cc(/C=C2/SC(=O)N(C(C)C)C2=O)c(C)n1-c1ccncc1 was read as YB-1 expr inh 9.62*, PD-1 reverse act -0.5 and ROS inducer 12.9.
For C[C@H](CO)N1C[C@H](C)[C@H](CN(C)C(=O)Nc2ccc(C(F)(F)F)cc2)Oc2ccc(NS(=O)(=O)c3ccc(F)cc3)cc2C1=O the results were YB-1 expr inh -0.175, PD-1 reverse act -0.3 and ROS inducer 27.0.
For CCC(C)NC(=O)c1nn(C)c2c1COc1ccccc1-2 (centres undefined) the results were ROS inducer 3.8.
Screening CC(C)CCSc1nc(N)c2c3c(sc2n1)CCCC3C (centres undefined) returned ROS inducer 34.3.
Cc1noc(C)c1NC(=O)N(C)C[C@H]1Oc2ccc(NC(=O)Cc3cn(C)c4ccccc34)cc2C(=O)N([C@@H](C)CO)C[C@H]1C was read as YB-1 expr inh 0.251 and ROS inducer -7.8.
`C[C@H]1CN([C@@H](C)CO)C(=O)c2cccc(NC(=O)c3cnccn3)c2O[C@@H]1CN(C)Cc1ccc(-c2ccccc2)cc1` gave YB-1 expr inh -0.216, PD-1 reverse act -0.4 and ROS inducer 118.3*.
`C[C@H]1CN([C@@H](C)CO)C(=O)Cc2cc(N(C)C)ccc2O[C@H]1CN(C)Cc1ccc(C(=O)O)cc1` gave YB-1 expr inh -0.134, PD-1 reverse act -0.6 and ROS inducer -8.2.
Screening COc1ccc(NC(=O)N(C)C[C@@H]2Oc3ccc(NC(=O)C4CC4)cc3CC(=O)N([C@H](C)CO)C[C@H]2C)cc1 returned YB-1 expr inh -0.323, PD-1 reverse act 0.7 and ROS inducer 119.6*.
Cc1cc(-c2c(C(=O)Sc3ccccc3)c(C)nn2-c2ccccc2)no1 was read as ROS inducer 55.8.
`CCN(CC)C(=S)NC(=S)c1ccc(C)cc1` gave YB-1 expr inh -0.255, PD-1 reverse act -6.8 and ROS inducer -1.1.
For Cc1ccc(-n2c(SCC(=O)NCC3CCCO3)nc3sc(C)c(C)c3c2=O)cc1C (centres undefined) the results were PD-1 reverse act -1.6 and ROS inducer 11.2.
C[C@H]1CN([C@@H](C)CO)C(=O)CCCn2cc(nn2)CO[C@H]1CN(C)S(=O)(=O)c1ccc(-c2ccccc2)cc1 was read as YB-1 expr inh 0.203 and ROS inducer 55.1.
For C[C@@H]1CCCCO[C@@H](CN(C)C(=O)Cc2ccccc2)[C@@H](C)CN([C@H](C)CO)C(=O)c2cc(NC(=O)Cc3ccccc3)ccc2O1 the results were YB-1 expr inh -0.0518, PD-1 reverse act 0.5 and ROS inducer 18.4.
Screening C[C@H]1CN([C@@H](C)CO)C(=O)c2cc(NS(=O)(=O)c3cn(C)cn3)ccc2O[C@H]1CN(C)Cc1ccccc1 returned YB-1 expr inh -0.302, PD-1 reverse act -0.6 and ROS inducer 4.7.
`C[C@@H]1CN([C@H](C)CO)C(=O)CCCn2cc(nn2)CO[C@H]1CN(C)Cc1ccncc1` gave YB-1 expr inh -0.144 and ROS inducer 12.8.
`CC1(C)OC2C(CO)OC(n3cnc4c(=O)[nH]cnc43)C2O1` (centres undefined) gave YB-1 expr inh -0.113, PD-1 reverse act 2.0 and ROS inducer 33.5.
For COc1ccccc1NC(=O)CSc1nncn2c1cc1oc(C)cc12 the results were ROS inducer 106.6*.
For CCCN(C)C[C@@H]1OCc2cnnn2CCCC(=O)N([C@@H](C)CO)C[C@H]1C the results were YB-1 expr inh -0.221 and ROS inducer 3.7.
For CC1(C)O[C@@H]2[C@H](O1)[C@@H](CO)O[C@H]2n1cnc2c(N)ncnc21 the results were YB-1 expr inh -0.361, PD-1 reverse act -0.3 and ROS inducer 84.7*.
For CC(C)(C)C(=O)OC[C@H]1O[C@@H](n2cnc3c(N)ncnc32)C[C@@H]1OC(=O)C(C)(C)C the results were YB-1 expr inh 8.33*, PD-1 reverse act -0.3 and ROS inducer -2.3.
CC(C)(C)c1ccc(C(=O)N2CCN(c3ccc([N+](=O)[O-])c(NCc4cccnc4)c3)CC2)cc1 was read as PD-1 reverse act -4.2 and ROS inducer 106.5*.
Screening Cc1cc(C)cc(Oc2c(C(F)(F)F)oc3c(CN4CC(C)OC(C)C4)c(O)ccc3c2=O)c1 (centres undefined) returned ROS inducer -12.0.
Screening Cc1ccc(S(=O)(=O)N(C)CC(=O)Nc2ccc(Nc3ccccc3)cc2)cc1 returned PD-1 reverse act -3.3 and ROS inducer 19.5.
For C[C@@H]1CN([C@H](C)CO)C(=O)Cc2cc(NC(=O)Nc3ccc(F)cc3)ccc2O[C@@H]1CN(C)Cc1ccc(Cl)c(Cl)c1 the results were YB-1 expr inh -0.378, PD-1 reverse act -9.6 and ROS inducer 28.0.
Screening CC(C)NC(=O)Nc1ccc2c(c1)CC(=O)N([C@@H](C)CO)C[C@@H](C)[C@@H](CN(C)C(=O)Nc1ccc3c(c1)OCO3)O2 returned YB-1 expr inh -0.031, PD-1 reverse act -0.1 and ROS inducer 111.1*.
For Cc1ccc(S(=O)(=O)Nc2ccc3c(c2)C(=O)N([C@H](C)CO)C[C@H](C)[C@@H](CN(C)CC2CCCCC2)OCCCC[C@@H](C)O3)cc1 the results were YB-1 expr inh -0.149, PD-1 reverse act -1.7 and ROS inducer 12.4.
For O=C(Cn1c(-c2ccccn2)nc2ccccc21)NCc1ccccc1 the results were PD-1 reverse act -0.5 and ROS inducer 6.9.
`COc1cc(-c2nnc(SCC(=O)c3cccc([N+](=O)[O-])c3)n2-c2ccccc2)cc(OC)c1OC` gave PD-1 reverse act -2.7 and ROS inducer 95.1*.
Screening COc1ccc(NC(=O)N(C)C[C@@H]2Oc3ncc(C#CCN(C)C)cc3C(=O)N([C@H](C)CO)C[C@@H]2C)cc1 returned YB-1 expr inh 0.239 and ROS inducer -5.8.
For CCOC(=O)c1c(NC(=O)COc2ccccc2Cl)sc2c1CCCC2 the results were PD-1 reverse act 0.3 and ROS inducer 0.0.
For CC1=CC(C)(C)N(Cc2ccccc2)c2ccccc21 the results were YB-1 expr inh -0.618, PD-1 reverse act -0.7 and ROS inducer inconclusive.
For C[C@H](CO)N1C[C@H](C)[C@@H](CN(C)Cc2ccc(C(F)(F)F)cc2)Oc2ccc(NS(=O)(=O)c3ccc(Cl)cc3)cc2C1=O the results were YB-1 expr inh 0.407, PD-1 reverse act -5.9 and ROS inducer 54.2.
Cc1ccc(SC(=O)c2c(C)noc2-c2cc(C)on2)cc1 was read as ROS inducer 108.6*.
For COc1cc(NC(=O)Cn2nnc(-c3ccccc3Cl)n2)cc(OC)c1OC the results were PD-1 reverse act 0.8 and ROS inducer 0.9.
CC1CCC(NC(=O)c2ccc(CSc3nc4ccncc4[nH]3)cc2)CC1 (centres undefined) was read as ROS inducer 12.3.
Cc1cc(C(=O)Nc2cccc3c2O[C@@H](CN(C)Cc2ccc(Oc4ccccc4)cc2)[C@H](C)CN([C@H](C)CO)C3=O)n(C)n1 was read as YB-1 expr inh -0.21, PD-1 reverse act -2.7 and ROS inducer 105.7*.

Screens from PubChem.
